Measured values reported in PubChem BioAssay AID1159580 (chemical genetic matrix, 2015).
Values joined by “and” are separate entries in the source; they are usually repeats but may differ in a detail not shown here. Equal values may be shown once. Out of some 5,500 compounds screened, about 2,000 (36%) were called active. Inconclusive results (about 18%) are left out. Rule as the data show it: active = normalized growth mostly below about 0.91 (no sharp cut-off); inconclusive = no clear call, values can overlap the other calls; inactive = mostly above about 0.92. Some of the results follow.

Test: chemical genetic growth profiling, strain panel (AID 1159580);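 also: tested at 20 µM; growth read once vehicle control cultures reached saturation at 30 °C; 1 = growth at the plate median or of vehicle wells; lower values mean less growth of the strain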
Settings: S. cerevisiae deletion strains, growth OD

Measured: normalized growth

Cc1cc2cc3c(C)cc(=O)oc3c(C)c2o1
0.752 (active) and 0.891 (inactive): locus YJL095W, strain BCK1, stronger effect = lower value
inactive: locus YAL013W, strain DEP1, stronger effect = lower value 0.965 | locus YAL021C, strain ccr4, stronger effect = lower value 0.992 | locus YAL026C, strain drs2, stronger effect = lower value 0.949 | locus YAL030W, strain snc1, stronger effect = lower value 1.01 | locus YBL061C, strain skt5, stronger effect = lower value 0.997 | locus YBR009C, strain hhf1, stronger effect = lower value 0.937 | locus YBR021W, strain FUR4, stronger effect = lower value 1 | locus YBR023C, strain chs3, stronger effect = lower value 0.968 | locus YBR171W, strain sec66, stronger effect = lower value 0.959 | locus YBR229C, strain ROT2, stronger effect = lower value 0.967 | locus YBR231C, strain swc5, stronger effect = lower value 0.993 | locus YBR279W, strain paf1, stronger effect = lower value 0.949 | locus YCL011C, strain gbp2, stronger effect = lower value 0.955 | locus YCL016C, strain dcc1, stronger effect = lower value 0.939 | locus YCL029C, strain bik1, stronger effect = lower value 0.958 | locus YCL061C, strain MRC1, stronger effect = lower value 1 | locus YCL069W, strain vba3, stronger effect = lower value 0.955 | locus YCR088W, strain abp1, stronger effect = lower value 0.987 | locus YDL005C, strain med2, stronger effect = lower value 0.993 | locus YDL035C, strain GPR1, stronger effect = lower value 0.92 | locus YDL040C, strain nat1, stronger effect = lower value 1 | locus YDL074C, strain BRE1, stronger effect = lower value 0.832 | locus YDL101C, strain DUN1, stronger effect = lower value 0.933 | locus YDL134C, strain PPH21, stronger effect = lower value 0.951 | locus YDL185W, strain tfp1, stronger effect = lower value 0.958 | locus YDL192W, strain arf1, stronger effect = lower value 0.966 | locus YDR001C, strain nth1, stronger effect = lower value 0.984 | locus YDR069C, strain doa4, stronger effect = lower value 1.02 | locus YDR101C, strain arx1, stronger effect = lower value 0.951 | locus YDR137W, strain rgp1, stronger effect = lower value 1.03 | locus YDR150W, strain NUM1, stronger effect = lower value 0.993 | locus YDR159W, strain sac3, stronger effect = lower value 0.996 | locus YDR162C, strain NBP2, stronger effect = lower value 0.956 | locus YDR297W, strain sur2, stronger effect = lower value 1.01 | locus YDR318W, strain mcm21, stronger effect = lower value 0.94 | locus YDR334W, strain swr1, stronger effect = lower value 1 | locus YDR335W, strain msn5, stronger effect = lower value 1 | locus YDR388W, stronger effect = lower value 0.956 | locus YDR392W, strain spt3, stronger effect = lower value 0.875 | locus YDR502C, strain sam2, stronger effect = lower value 0.957 | locus YEL003W, strain gim4, stronger effect = lower value 0.972 | locus YEL037C, strain rad23, stronger effect = lower value 0.949 | locus YEL061C, strain CIN8 (second series), stronger effect = lower value 0.989 | locus YEL061C, strain CIN8, stronger effect = lower value 0.98 | locus YER015W, strain faa2, stronger effect = lower value 0.981 | locus YER016W, strain bim1, stronger effect = lower value 1 | locus YER110C, stronger effect = lower value 0.969 | locus YER111C, strain swi4, stronger effect = lower value 0.991 | locus YER155C, strain BEM2 (second series), stronger effect = lower value 0.926 | locus YER155C, strain BEM2, stronger effect = lower value 0.982 | locus YER167W, strain BCK2, stronger effect = lower value 0.975 | locus YFR010W, strain ubp6, stronger effect = lower value 0.965 | locus YGL078C, strain dbp3, stronger effect = lower value 0.982 | locus YGL086W, strain mad1, stronger effect = lower value 0.973 | locus YGL167C, strain pmr1, stronger effect = lower value 1.01 | locus YGL173C, strain kem1, stronger effect = lower value 0.997 | locus YGL227W, strain vid30, stronger effect = lower value 0.999 | locus YGL240W, strain doc1, stronger effect = lower value 0.98 | locus YGL248W, strain PDE1, stronger effect = lower value 0.929 | locus YGL253W, strain hxk2, stronger effect = lower value 0.953 | locus YGR078C, strain PAC10, stronger effect = lower value 0.879 | locus YGR135W, strain pre9, stronger effect = lower value 0.905 | locus YGR229C, strain SMI1, stronger effect = lower value 0.867 | locus YGR252W, strain gcn5, stronger effect = lower value 0.917 | locus YHR013C, strain ard1, stronger effect = lower value 0.877 | locus YHR027C, strain rpn1, stronger effect = lower value 1 | locus YHR079C, strain IRE1 (second series), stronger effect = lower value 0.981 | locus YHR079C, strain IRE1, stronger effect = lower value 0.948 | locus YHR094C, strain hxt1, stronger effect = lower value 0.992 | locus YHR129C, strain ARP1, stronger effect = lower value 0.967 | locus YHR142W, strain chs7, stronger effect = lower value 0.944 | locus YHR200W, strain rpn10, stronger effect = lower value 0.941 | locus YIL066C, strain RNR3, stronger effect = lower value 0.918 | locus YIL073C, strain SPO22, stronger effect = lower value 0.888 | locus YIL125W, strain kgd1, stronger effect = lower value 1 | locus YIR030C, strain dcg1, stronger effect = lower value 0.988 | locus YJL092W, strain hpr5, stronger effect = lower value 0.978 | locus YJL095W, strain BCK1 (second series), stronger effect = lower value 0.988 | locus YJL115W, strain asf1, stronger effect = lower value 0.991 | locus YJL129C, strain trk1, stronger effect = lower value 1.02 | locus YJL134W, strain LCB3, stronger effect = lower value 0.977 | locus YJL154C, strain vps35, stronger effect = lower value 0.99 | locus YJL164C, strain tpk1, stronger effect = lower value 0.95 | locus YJL166W, strain qcr8, stronger effect = lower value 0.989 | locus YJL187C, strain SWE1 (second series), stronger effect = lower value 0.91 | locus YJR043C, strain POL32, stronger effect = lower value 0.89 | locus YJR066W, strain TOR1, stronger effect = lower value 0.89 | locus YJR075W, strain HOC1, stronger effect = lower value 0.946
0.908 (active) and 0.94 (inactive): locus YHR030C, strain SLT2, stronger effect = lower value
active: locus YDR195W, strain ref2 1.28 [resistant]
